Test results: PubChem BioAssay (NCATS)
Several values for one entry are separate records, joined by “and”; a condition that tells them apart may be missing. Equal values may be shown once. Results filed as inconclusive are left out. Where a call stands in place of a potency, no number is given. Activity calls are given as the source filed them. Calls come from the whole dose curve; as a rule, active = well fitted cell-killing curve with a large enough effect; inconclusive = small, poorly fitted or top-dose-only effect, or effect the other way; inactive = no such curve, though single readings can be large or run the other way.

Assays:
[1] = Viability qHTS for spleen associated tyrosine kinase inhibitor (SYKi) naive MV4-11 cells (AID 1963823); note: nearly all actives have a fitted effect of over 40% in size
Outline: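 CellTiter-Glo luminescence, 10 min room-temperature incubation, gave viability. Cells: naive MV4-11 (500/well), treated 72 hr at 37 C, 5% CO2.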

[2] = Viability qHTS for spleen associated tyrosine kinase inhibitor (SYKi) drug resistant MV4-11 cells (AID 1963824); note: nearly all actives have a fitted effect of over 35% in size
Outline: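 SYK inhibitor-resistant MV4-11 AML cells, 500 per well, added to predispensed compounds and incubated 72 hr at 37 C, 5% CO2. Viability measured by CellTiter-Glo luminescence after 10 min at room temperature.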
Potency is the fitted concentration of half-maximal effect.

## CC/C=C/C=C/C1(C)OC(OC)=C(C(=O)C2C(C)C(=O)c3cc(OC)c(O)c(O)c3C2(C)O)C1=O (stereo not drawn)
[1]
  Potency: 10 µM (active)
[2]
  Potency: 10 µM (active)

## CC(C)(C)c1cc(C(C)(C)C)c2c(c1)C(O)(C(F)(F)F)C(=O)O2 (stereo not drawn)
[1]
  Potency: inactive
[2]
  Potency: inactive

## CCC(C)(O)C1(C(=O)O)COC(=O)C1 (stereo not drawn)
[1]
  Potency: inactive
[2]
  Potency: inactive

## CC1C/C=C/C(O)C(O)CC/C=C/c2cc(O)cc(O)c2C(=O)O1 (stereo not drawn)
[1]
  Potency: 5.7 µM (active)
[2]
  Potency: 8.05 µM (active)

## COC1CC(OC2CCC3(C=O)C(CCC4C3CCC3(C)C(C5=CC(=O)OC5)CCC43O)C2)OC(C)C1O (stereo not drawn)
[1]
  Potency: 0.0893 µM (active)
[2]
  Potency: 0.0709 µM (active)

## COC(=O)N1CCN(C(=O)Cc2ccc(Cl)c(Cl)c2)[C@@H](CN2CCCC2)C1
[1]
  Potency: inactive
[2]
  Potency: inactive

## C=CCN1CC[C@]23c4c5ccc(O)c4O[C@H]2[C@@H](O)CC[C@@]3(O)[C@H]1C5
[1]
  Potency: inactive
[2]
  Potency: inactive

## C=C1C[C@@H]2[C@H](CC[C@]3(C)C(=O)CC[C@@H]23)[C@@]2(C)C=CC(=O)C=C12
[1]
  Potency: 9.44 µM (active) and 14.8 µM (active)
[2]
  Potency: 5.96 µM (active) and 11.8 µM (active)

## COc1cc(O)c2c(c1)CCC[C@@H](O)[C@H](O)C(=O)/C=C\C[C@H](C)OC2=O
[1]
  Potency: 1.8 µM (active)
[2]
  Potency: 2.86 µM (active)

## C[C@]12CC[C@H](O)C[C@@H]1CC[C@@H]1[C@@H]2CC[C@]2(C)[C@@H](C3=CC(=O)OC3)CC[C@]12O
[1]
  Potency: 3.21 µM (active)
[2]
  Potency: 2.55 µM (active)

## CCC1NC(=O)C2C(Cl)C(Cl)CN2C(=O)C(C(C)O)NC(=O)CC(c2ccccc2)NC(=O)C(CO)NC1=O (stereo not drawn)
[1]
  Potency: inactive
[2]
  Potency: inactive

## O=C1C[C@@H]2OCC=C3CN4CC[C@]56c7ccccc7N1[C@H]5[C@H]2[C@H]3C[C@H]46
[1]
  Potency: inactive
[2]
  Potency: inactive

## CN1C[C@@H]2CN(c3ccc(-c4ccccc4)nn3)C[C@@H]2C1
[1]
  Potency: inactive
[2]
  Potency: 0.58 µM (active)

## O=C1N[C@@H](Cc2ccccc2)CN2CCCC[C@@H]12
[1]
  Potency: inactive
[2]
  Potency: inactive
